From PubChem BioAssay (NCATS) come the findings set out here.

Results filed as inconclusive are left out. A call without a number means that no potency is given here. Active and inactive are the calls of the source. The call rests on the fitted dose curve; tested in HEK293 reporter line.

The first experiment can be described thus: qHTS for Inhibitors of the Functional Ribonucleoprotein Complex (vRNP) of Lassa (LASV) Arenavirus: LASV Primary Screen - GLuc reporter signal (AID 1347082). Further: nearly all actives have a fitted effect of over 60% in size. To be noted: LASV minigenome vRNP, Gaussia luciferase reporter; series mostly up to 57.5 µM.
As for `NC[C@@H]1O[C@@H](O[C@H]2[C@@H](O)[C@H](O[C@@H]3[C@@H](O)[C@@H](N)C[C@H](N)[C@H]3O[C@H]3O[C@H](CN)[C@@H](O)[C@@H](O)[C@H]3N)O[C@H]2CO)[C@H](N)[C@@H](O)[C@@H]1O`, the Potency entry is “inactive”.

For `O=C(O)c1cc(N(Cc2ccccc2O)Cc2ccccc2O)ccc1O`, the Potency result is “inactive”.

Turning to `COc1ccc([C@H]2Cc3cccc(O)c3C(=O)O2)cc1O`, the Potency result was “inactive”.

For the compound `COc1cc(/C=C2/C(=O)Nc3ccccc32)cc(OC)c1O`, the Potency entry is “inactive”.

As to `C/C=C(/C)C(=O)O[C@@H]1c2c(ccc3ccc(=O)oc23)O[C@@H]1C(C)(C)OC(C)=O`, the Potency result is “inactive”.

As to `COc1cc(C)c(C(=O)Oc2cc(C)c(C(=O)O)c(O)c2C)c(O)c1C`, the Potency result is “inactive”.

Turning to `CCN1C[C@]2(CO)CC[C@H](OC)[C@@]34C5C[C@H]6[C@H](OC)C5[C@](O)(C[C@H]6OC)[C@@](O)(C(OC)C23)[C@@H]14` (stereo not given in full), the Potency entry was “inactive”.

As for `CC1CCC(C(C)(C)S)C(=O)C1` (stereo not given), the Potency entry is “inactive”.

Take `CC1C(c2ccccc2)OC(=O)N1C` (stereo not given): the Potency result was “inactive”.

In the case of `COc1ccc(COC(C)=O)cc1`, the Potency entry was “inactive”.

Consider `Nc1nc(N)c2[nH]cnc2n1`, for which the Potency result was “inactive”.

On to `C[C@@H](O)CCC[C@H](O)/C=C/[C@H]1[C@H](O)CC(=O)[C@@H]1C/C=C\CCCC(=O)O`, for which the activity change, negative = inhibition was -72.5% [at 5.82 µM] (inactive).

On to `COc1cc2c(cc1O)[C@@H]1Cc3cc(OC)c(OC)cc3C(C2)N1C`, for which the Potency result is “inactive”.

`COc1ccc2ccc(=O)oc2c1CC(=O)C(C)C`: the Potency result was “inactive”.

As for `CCC/C=C/CO`, the Potency result was “inactive”.

On to `O=C(O)CCC/C=C\C/C=C\C=C\[C@@H](O)C/C=C\CCCCCO`, for which the activity change, negative = inhibition was 7.21% [at 0.757 µM] (inactive).

Take `COc1c2c(nc3occc13)C(CC=C(C)C)(OC)C(=O)C=C2` (stereo not given): the Potency entry was “inactive”.

With `CC(O)C(C)O` (stereo not given), the Potency result is “inactive”.

In the case of `C[C@]12CCC3C(CC[C@H]4C[C@H](O)CC[C@]34C)C1C[C@H](O)[C@@H]2O` (stereo not given in full), the Potency entry was “inactive”.

Consider `C=Cc1cc(OC)c2c(c1)c(=O)oc1c2cc(OC)c2c(O)ccc(C3OC(C)C(O)C(C)(O)C3O)c21` (stereo not given), for which the Potency entry is “inactive”.

In the case of `Nc1nc(=O)n([C@H]2CSC(CO)O2)cc1F` (stereo not given in full), the Potency result is “inactive”.

As for `C[C@H]1O[C@H](O[C@H]2[C@H](O)[C@@H](O)[C@@H](O[C@H]3[C@H](O)[C@@H](O)C(O)O[C@H]3CO)O[C@H]2CO)[C@H](O)[C@@H](O)[C@H]1N[C@H]1C=C(CO)[C@@H](O)[C@H](O)[C@@H]1O` (stereo not given in full), the Potency entry was “inactive”.

For `C=C1C(O)C[C@H]2C(=C)CCC3[C@H](OC(=O)[C@]3(O)CO)[C@@H]12` (stereo not given in full), the Potency entry was “inactive”.

`NC1=NCCCC1`: the Potency result was “inactive”.

In the case of `CC(=O)c1ccc(-c2cccs2)s1`, the Potency result was “inactive”.

Regarding `Cc1[nH]c(C=C2C(=O)Nc3ccccc32)c(C)c1CCC(=O)O`, the Potency entry was “inactive”.

`COc1c2c(cc3oc(CO[C@@H]4O[C@H](CO)[C@@H](O)[C@H](O)[C@H]4O)cc(=O)c13)O[C@H](C(C)(C)O)C2`: the Potency entry was “inactive”.

As for `CCCCC[C@H](O)/C=C/[C@H]1OC(O)C[C@H](O)[C@@H]1C/C=C\CC(=O)O` (stereo not given in full), the activity change, negative = inhibition is -6.19% [at 0.757 µM] (inactive).

As for `COC1=CC(=O)CC(C)C12Oc1cc(OC)cc(OC)c1C2=O` (stereo not given), the Potency entry is “inactive”.

Take `C=CC(C)(CCC=C(C)C)OC(=O)C(C)C` (stereo not given): the Potency entry is “inactive”.

`COc1c(C(O)CC(C)C)ccc2c1C(=O)OCc1cc(C)cc(O)c1O2` (stereo not given): the Potency entry is “inactive”.

Regarding `C[C@@H]1CCCCCCCCCCC1=O`, the Potency entry is “inactive”.

Consider `CCCCC/C=C\C/C=C\C/C=C\CCCCCCC(=O)O[C@H](COCCCCCCCCCCCCCCCC)COP(=O)([O-])OCC[N+](C)(C)C`, for which the activity change, negative = inhibition is -13.6% [at 5.82 µM] (inactive).

In the case of `CCNC(=O)[C@H]1O[C@@H](n2cnc3c(N)nc(NCCc4ccc(CCC(=O)O)cc4)nc32)[C@H](O)[C@@H]1O`, the Potency result is “inactive”.

Turning to `COc1cc2c(c(OC)c1OC)-c1c(cc3c(c1O)OCO3)C[C@@H](C)[C@@H](C)C2`, the Potency entry was “inactive”.

As to `COc1cc(=O)n(C)c2c(O)cccc12`, the Potency entry was “inactive”.

On to `CC1(C)CCC[C@]2(C)[C@H]3CC(=O)O[C@]3(C)CC[C@@H]12`, for which the Potency entry is “inactive”.

For `CC(C)=CCc1c(-c2ccc(O)cc2O)oc2cc3c(c(O)c2c1=O)C=CC(C)(C)O3`, the Potency entry was “inactive”.

For `O=C1NC(=O)/C(=C/c2ccc3c(c2)OC(F)(F)O3)S1`, the Potency result is “inactive”.

For `COc1ccc(CCNC(=O)/C=C\c2ccccc2)cc1OC`, the Potency entry was “inactive”.

The next experiment is described as follows: qHTS for Inhibitors of the Functional Ribonucleoprotein Complex (vRNP) of Lassa (LASV) Arenavirus: Viability assay - alamar blue signal for LASV Primary Screen (AID 1347083). Further: nearly all actives have a fitted effect of over 80% in size. Further: potency means the concentration at half of the fitted maximal effect. To be noted: cell viability, alamar blue fluorescence (LASV minigenome counter-screen); series mostly up to 57.5 µM.
With `NC[C@@H]1O[C@@H](O[C@H]2[C@@H](O)[C@H](O[C@@H]3[C@@H](O)[C@@H](N)C[C@H](N)[C@H]3O[C@H]3O[C@H](CN)[C@@H](O)[C@@H](O)[C@H]3N)O[C@H]2CO)[C@H](N)[C@@H](O)[C@@H]1O`, the Potency result is “inactive”.

Consider `O=C(O)c1cc(N(Cc2ccccc2O)Cc2ccccc2O)ccc1O`, for which the Potency entry is “inactive”.

Regarding `COc1ccc([C@H]2Cc3cccc(O)c3C(=O)O2)cc1O`, the Potency result is “inactive”.

On to `COc1cc(/C=C2/C(=O)Nc3ccccc32)cc(OC)c1O`, for which the Potency result is “inactive”.

As for `C/C=C(/C)C(=O)O[C@@H]1c2c(ccc3ccc(=O)oc23)O[C@@H]1C(C)(C)OC(C)=O`, the Potency entry is “inactive”.

As for `COc1cc(C)c(C(=O)Oc2cc(C)c(C(=O)O)c(O)c2C)c(O)c1C`, the Potency result is “inactive”.

On to `CCN1C[C@]2(CO)CC[C@H](OC)[C@@]34C5C[C@H]6[C@H](OC)C5[C@](O)(C[C@H]6OC)[C@@](O)(C(OC)C23)[C@@H]14` (stereo not given in full), for which the Potency entry is “inactive”.

`CC1CCC(C(C)(C)S)C(=O)C1` (stereo not given): the Potency result is “inactive”.

Take `CC1C(c2ccccc2)OC(=O)N1C` (stereo not given): the Potency result is “inactive”.

Take `COc1ccc(COC(C)=O)cc1`: the Potency entry was “inactive”.

Consider `Nc1nc(N)c2[nH]cnc2n1`, for which the Potency entry is “inactive”.

As to `C[C@@H](O)CCC[C@H](O)/C=C/[C@H]1[C@H](O)CC(=O)[C@@H]1C/C=C\CCCC(=O)O`, the activity change, negative = reduced viability is -134% [at 5.82 µM] (inactive).

As to `COc1cc2c(cc1O)[C@@H]1Cc3cc(OC)c(OC)cc3C(C2)N1C`, the Potency result was “inactive”.

For the compound `COc1ccc2ccc(=O)oc2c1CC(=O)C(C)C`, the Potency result was “inactive”.

As to `CCC/C=C/CO`, the Potency result is “inactive”.

As to `O=C(O)CCC/C=C\C/C=C\C=C\[C@@H](O)C/C=C\CCCCCO`, the activity change, negative = reduced viability was 9.56% [at 0.757 µM] (inactive).

`COc1c2c(nc3occc13)C(CC=C(C)C)(OC)C(=O)C=C2` (stereo not given): the Potency result is “inactive”.

As to `CC(O)C(C)O` (stereo not given), the Potency result was “inactive”.

For `C[C@]12CCC3C(CC[C@H]4C[C@H](O)CC[C@]34C)C1C[C@H](O)[C@@H]2O` (stereo not given in full), the Potency result was “inactive”.

As to `C=Cc1cc(OC)c2c(c1)c(=O)oc1c2cc(OC)c2c(O)ccc(C3OC(C)C(O)C(C)(O)C3O)c21` (stereo not given), the Potency result was “inactive”.

With `Nc1nc(=O)n([C@H]2CSC(CO)O2)cc1F` (stereo not given in full), the Potency result was “inactive”.

For `C[C@H]1O[C@H](O[C@H]2[C@H](O)[C@@H](O)[C@@H](O[C@H]3[C@H](O)[C@@H](O)C(O)O[C@H]3CO)O[C@H]2CO)[C@H](O)[C@@H](O)[C@H]1N[C@H]1C=C(CO)[C@@H](O)[C@H](O)[C@@H]1O` (stereo not given in full), the Potency result was “inactive”.

`C=C1C(O)C[C@H]2C(=C)CCC3[C@H](OC(=O)[C@]3(O)CO)[C@@H]12` (stereo not given in full): the Potency entry is “inactive”.

With `NC1=NCCCC1`, the Potency entry was “inactive”.

As to `CC(=O)c1ccc(-c2cccs2)s1`, the Potency entry was “inactive”.

As for `Cc1[nH]c(C=C2C(=O)Nc3ccccc32)c(C)c1CCC(=O)O`, the Potency was 10.9 µM (active).

In the case of `COc1c2c(cc3oc(CO[C@@H]4O[C@H](CO)[C@@H](O)[C@H](O)[C@H]4O)cc(=O)c13)O[C@H](C(C)(C)O)C2`, the Potency entry is “inactive”.

In the case of `CCCCC[C@H](O)/C=C/[C@H]1OC(O)C[C@H](O)[C@@H]1C/C=C\CC(=O)O` (stereo not given in full), the activity change, negative = reduced viability is 12.3% [at 0.757 µM] (inactive).

Consider `COC1=CC(=O)CC(C)C12Oc1cc(OC)cc(OC)c1C2=O` (stereo not given), for which the Potency result was “inactive”.

`C=CC(C)(CCC=C(C)C)OC(=O)C(C)C` (stereo not given): the Potency result is “inactive”.

`COc1c(C(O)CC(C)C)ccc2c1C(=O)OCc1cc(C)cc(O)c1O2` (stereo not given): the Potency entry was “inactive”.

As for `C[C@@H]1CCCCCCCCCCC1=O`, the Potency entry was “inactive”.

In the case of `CCCCC/C=C\C/C=C\C/C=C\CCCCCCC(=O)O[C@H](COCCCCCCCCCCCCCCCC)COP(=O)([O-])OCC[N+](C)(C)C`, the activity change, negative = reduced viability was 4.54% [at 5.82 µM] (inactive).

On to `CCNC(=O)[C@H]1O[C@@H](n2cnc3c(N)nc(NCCc4ccc(CCC(=O)O)cc4)nc32)[C@H](O)[C@@H]1O`, for which the Potency entry was “inactive”.

In the case of `COc1cc2c(c(OC)c1OC)-c1c(cc3c(c1O)OCO3)C[C@@H](C)[C@@H](C)C2`, the Potency entry was “inactive”.

In the case of `COc1cc(=O)n(C)c2c(O)cccc12`, the Potency result is “inactive”.

In the case of `CC1(C)CCC[C@]2(C)[C@H]3CC(=O)O[C@]3(C)CC[C@@H]12`, the Potency result was “inactive”.

Turning to `CC(C)=CCc1c(-c2ccc(O)cc2O)oc2cc3c(c(O)c2c1=O)C=CC(C)(C)O3`, the Potency entry was “inactive”.

As for `O=C1NC(=O)/C(=C/c2ccc3c(c2)OC(F)(F)O3)S1`, the Potency result was “inactive”.

`COc1ccc(CCNC(=O)/C=C\c2ccccc2)cc1OC`: the Potency result is “inactive”.
